IC50, outcome and CC50 data for 24 molecules are collected here from PubChem BioAssay AID1332 (Southern Research Institute, 2008).

Converted amounts (≈) assume the structure as drawn. The whole screen tested about 1,100 compounds, of which about 170 (15%) were called active. No rule for the calls is given here. Not all results are given here.

Usually IC50 stands for the concentration at which inhibition is half-maximal. Read a high IC50 as lower potency. As a reminder, the CC50 is the concentration that lowers cell viability or growth by half.

A short description of the assay: Mycobacterium tuberculosis H37Rv growth inhibition, confirmatory dose response, cytotoxicity (AID 1332).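 As to CC50: Vero cells exposed to compounds for 72 hours.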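 As to IC50: bacteria incubated 7 days before adding Alamar blue readout reagent.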 The note with it: M. tuberculosis H37Rv growth inhibition; CC50: measured here: Vero cell cytotoxicity; IC50: measured here: IC50 H37Rv replicates.
As to `Cn1cc[nH]c1=S`, the IC50 is above 20 µg/mL and the call was inactive.

`CCC(=O)O[C@@H]1CC(=O)O[C@H](C)C/C=C/C=C/[C@@H](O)[C@H](C)C[C@H](CC=O)[C@H](O[C@@H]2O[C@H](C)[C@@H](O[C@H]3C[C@@](C)(O)[C@@H](OC(=O)CC)[C@H](C)O3)[C@H](N(C)C)[C@H]2O)[C@H]1OC`: the IC50 was above 20 µg/mL and the molecule was called inactive.

As to `CC(C)(Sc1cc(C(C)(C)C)c(O)c(C(C)(C)C)c1)Sc1cc(C(C)(C)C)c(O)c(C(C)(C)C)c1`, the IC50 is above 20 µg/mL and the molecule was called inactive.

Take `CNCCC(Oc1ccccc1OC)c1ccccc1` (stereo not given): the IC50 is above 20 µg/mL and the call was inactive.

Take `NC[C@@H]1O[C@H](O[C@H]2[C@@H](O)[C@H](O[C@@H]3[C@@H](O)[C@H](N)C[C@H](N)[C@H]3O[C@H]3O[C@H](CN)[C@@H](O)[C@H](O)[C@H]3N)O[C@@H]2CO)[C@H](N)[C@@H](O)[C@@H]1O`: the half-maximal inhibitory concentration (IC50) was above 20 µg/mL and the result was inactive.

In the case of `C=C1[C@@H](O)[C@]23C[C@@H]1[C@@H](O)C[C@H]2[C@@]12C4[C@@H]3C[C@@H]1[C@@](C)(CC[C@@H]2O)CN4CC`, the IC50 was above 20 µg/mL and the call was inactive.

As to `O=S(=O)(O)c1cc(O)ccc1O`, the 50% inhibitory concentration (IC50) is above 20 µg/mL and the outcome was inactive.

Turning to `C[C@@H]1O[C@@H](O[C@H]2[C@H](Oc3cc(O)c4c(c3)O[C@H](c3ccc(O)cc3)CC4=O)O[C@H](CO)[C@@H](O)[C@@H]2O)[C@H](O)[C@H](O)[C@H]1O`, the IC50 was above 20 µg/mL and the molecule was called inactive.

With `CO[C@H]1C[C@H](O[C@H]2[C@H](C)[C@@H](O[C@@H]3O[C@H](C)C[C@H](N(C)C)[C@H]3OC(C)=O)[C@@H](C)C[C@@]3(CO3)C(=O)[C@H](C)[C@@H](OC(C)=O)[C@@H](C)[C@@H](C)OC(=O)[C@@H]2C)O[C@@H](C)[C@@H]1OC(C)=O`, the IC50 is above 20 µg/mL and the result was inactive.

On to `CC[C@@H](C(=O)[C@@H](C)[C@@H](O)[C@H](C)CCc1ccc(C)c(O)c1C(=O)O)[C@H]1O[C@](CC)([C@H]2CC[C@](O)(CC)[C@H](C)O2)C[C@@H]1C`, for which the CC50 is above 6 µg/mL, the IC50 was found to be 6.19 µg/mL (≈ 10.5 µM) and the result was active.

For `C[C@H](NCCc1ccc(O)cc1)[C@H](O)c1ccc(O)cc1`, the IC50 is above 20 µg/mL and the molecule was called inactive.

Consider `NCc1ccc(S(N)(=O)=O)cc1`, for which the IC50 is above 20 µg/mL and the molecule was classed as inactive.

With `Nc1ccc(S(=O)(=O)c2ccc(N)cc2)cc1`, the IC50 is 9.09 µg/mL (≈ 36.6 µM) and the molecule was classed as active.

Consider `CC(=O)Oc1ccccc1C(=O)Oc1ccccc1C(=O)O`, for which the IC50 was above 20 µg/mL and the result was inactive.

On to `C[n+]1cccc(C(=O)[O-])c1`, for which the IC50 is above 20 µg/mL and the molecule was called inactive.

`COC(=O)[C@H]1[C@H]2C[C@H]3c4[nH]c5ccccc5c4CCN3C[C@H]2CC[C@@H]1O`: the IC50 was above 20 µg/mL and the result was inactive.

With `Nc1ccc(S(N)(=O)=O)cc1`, the IC50 was above 20 µg/mL and the call was inactive.

`CCCC(=O)Nc1ccc(OCC(O)CNC(C)C)c(C(C)=O)c1` (stereo not given): the IC50 is above 20 µg/mL and the molecule was called inactive.

On to `COc1c2c(nc3ccccc13)OC(C(C)(O)CO)C2` (stereo not given), for which the IC50 is above 20 µg/mL and the outcome was inactive.

For `CCN1CCC[C@H]1CNC(=O)c1c(OC)ccc(Br)c1OC`, the IC50 is above 20 µg/mL and the molecule was called inactive.

As to `CC(=O)Nc1cc2ccccc2oc1=O`, the IC50 is above 20 µg/mL and the molecule was called inactive.

For `c1ccc(CNc2ncnc3nc[nH]c23)cc1`, the IC50 was above 20 µg/mL and the molecule was called inactive.

As for `CCn1cc(C(=O)O)c(=O)c2cnc(N3CCCC3)nc21`, the IC50 was above 20 µg/mL and the call was inactive.

Take `CNCCCC1c2ccccc2C=Cc2ccccc21`: the CC50 is above 6 µg/mL, the IC50 was determined as 17.4 µg/mL (≈ 66 µM) and the molecule was called active.
